Rows were chosen to be rich in hits. Some 19% of all compounds tested hit in one or more screens of this group.
IL1B secr inh = blocks inflammasome-driven IL-1 beta release; hit rate 4.7% among 360,000; activity change, % at 57.5 µM; THP-1 LPS/ATP IL-1B secretion, AlphaLISA, 16 h; hits give low values; AID 743279; in the data active = activity change below about -50%; inconclusive = mostly about -30% to -49%; also: % is scaled to controls: 0 for no effect and ±100 for the full control effect
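Secreted IL-1B measured by AlphaLISA bead assay after 16 h compound exposure of THP-1 cells; compounds (final up to 57.5 uM) added 1 h before LPS (250 ng/mL) and ATP (1.25 mM) stimulation; lower signal means less secretion.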
DT40 TDP1 no CPT = qHTS for Inhibitors of human tyrosyl-DNA phosphodiesterase 1 (TDP1): qHTS in cells in absence of CPT | Potency, µM (series often up to 46.2 µM), for the others: at the top dose activity change, negative = growth inhibition, actives largely listed as inhibitors | DT40 Tdp1-/- hTDP1 cells, no CPT, ATP luminescence, 48 h | hit rate 15% among 420,000 | AID 686978, 2013; also: potency is read from the fitted curve at half-maximal effect; % is scaled to controls: 0 for no effect and ±100 for the full control effect; nearly all actives have a fitted effect of over 55% in size
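Camptothecin absent (DMSO only). Human TDP1-complemented DT40 knockout cells, 400 cells/well, 37 °C for minimum 48 hr; ATP measured via CellTiter-Glo, 30 min dark incubation, luminescence.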
MCF10A rereplic = DNA re-replication induction in MCF 10a cells; MCF 10A DNA re-replication, Hoechst nuclear intensity, 48 h; Potency, µM (highest dose often 46.1 µM), without a hit: top-dose activity, positive = re-replication, hits mostly activators; hit rate 2.9% among 350,000; also: potency is read from the fitted curve at half-maximal effect; % of control where 0% means no effect; nearly all actives have a fitted effect of over 50% in size
SW480 rereplic = inducers of DNA re-replication in SW480 colon cancer cells | SW480 DNA re-replication, Hoechst DNA content imaging, 48 h | Potency, µM (highest dose often 46.1 µM), for the others: at the top dose re-replication activation, hits mostly activators | hit rate 1.8% among 340,000; also: potency is read from the fitted curve at half-maximal effect; % of control where 0% means no effect; nearly all actives have a fitted effect of over 55% in size
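Hoechst fluorescence of nuclei (405 nm excitation, 500-530 nm emission) measured by plate-scanning imager after 48 hr compound exposure at 37 C; re-replication scored as increased number of nuclei with elevated intensity.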
TDP1 cell CPT = DT40-hTDP1 cell growth loss with CPT | chicken DT40 Tdp1-/-;hTDP1 cells + 20 nM CPT, ATP luminescence, 48 h | AID 686979 | hit rate 12% among 420,000 | Potency, µM (doses to about 46.2 µM), for the others: top-dose activity change, negative = growth inhibition, most hits filed as inhibitors; also: potency is read from the fitted curve at half-maximal effect; % is scaled to controls: 0 for no effect and ±100 for the full control effect; nearly all actives have a fitted effect of over 55% in size
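Cell growth measured by CellTiter-Glo luminescence after a minimum 48 h, 37 C compound exposure with 20 nM CPT in Tdp1-knockout DT40 cells stably expressing hTDP1, seeded 400/well; qHTS titration format.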
BCR signal inh = chronic active BCR signaling inhibition. AID 493014. ABC-DLBCL IkBa-CBG/CBR reporter, luminescence ratio, 4 h. hit rate 0.05% among 340,000. Potency, µM (doses to about 46.1 µM), for the others: top-dose activity change, negative = inhibition, actives largely listed as inhibitors; active = well fitted inhibition curve with a large enough effect in the signal ratio, with a control signal flat, not every such curve was filed as active; inconclusive = small, poorly fitted or top-dose-only effect, or effect the other way, or a change in a side signal; the % refers to the signal ratio;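 also: potency is read from the fitted curve at half-maximal effect; plate controls were basal doxycycline-induced cells for no effect and cells given 10 µM MG132 for full effect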
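TMD8 human ABC-DLBCL cells with doxycycline-inducible IκBα–green luciferase fusion and unfused red luciferase, in 0.5% FBS medium; compounds up to 46 uM, 4 h at 37C. Green/red luminescence ratio, filter-overlap corrected, fitted to concentration-response curves.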
* = called active by the depositor; [ ] = dose if it differs, or a comment. Unless noted, calls follow the shape of the dose curve; as a rule, active = well fitted curve in the direction sought with a large enough effect; inconclusive = small, poorly fitted or top-dose-only effect, or another doubt; inactive = no such curve, though single readings can be large; an effect the other way counts as inactive or inconclusive.

For COc1ccc(CCNC(=O)c2ccc(CNS(=O)(=O)c3ccccc3)cc2)cc1OC the results were IL1B secr inh -11, DT40 TDP1 no CPT 16µM*, MCF10A rereplic 2%, SW480 rereplic -2%, TDP1 cell CPT 18µM* and BCR signal inh inconclusive.
Screening CCOc1ccc(C2C3=C(Nc4nc(N)[nH]c(=O)c42)c2ccccc2C3=O)cc1 (centres undefined) returned IL1B secr inh -14, DT40 TDP1 no CPT inconclusive, MCF10A rereplic 0%, SW480 rereplic -7%, TDP1 cell CPT inconclusive and BCR signal inh 1%.
`Cc1ccc(C(=O)N2c3ccc(F)cc3CCC2C)o1` (centres undefined) gave IL1B secr inh 11, DT40 TDP1 no CPT inconclusive, MCF10A rereplic inconclusive, SW480 rereplic -14%, TDP1 cell CPT inconclusive and BCR signal inh inconclusive.
COc1ccc(-c2[nH]ncc2/C=N/NC(=O)c2ccncc2)c(OC)c1 was read as IL1B secr inh 12, DT40 TDP1 no CPT -2%, MCF10A rereplic inconclusive, SW480 rereplic -3%, TDP1 cell CPT 6% and BCR signal inh -2%.
C#Cc1cccc(Nc2nc(NCc3ccccc3)nc3ccsc23)c1 was read as IL1B secr inh 0, DT40 TDP1 no CPT 10µM* and TDP1 cell CPT 9.2µM*.
Screening Cc1cccc(-c2nnc3n2N=C(c2ccccc2)CS3)c1 returned IL1B secr inh 13, DT40 TDP1 no CPT inconclusive, MCF10A rereplic 13%, SW480 rereplic 4%, TDP1 cell CPT -23% and BCR signal inh -17%.
For CCN1C(=O)[C@@H]2[C@@H]3CN(S(=O)(=O)c4ccc(C)cc4)[C@@H](c4ccccc4)[C@@H]3C(=O)C[C@@H]2C1=O the results were IL1B secr inh -9, DT40 TDP1 no CPT -15% and TDP1 cell CPT -9%.
COc1ccc(C(=O)c2oc3ccccc3c2NC(=O)COc2cccc(C)c2C)cc1 was read as DT40 TDP1 no CPT -2% and TDP1 cell CPT 6%.
Screening C=CCn1cccc(/C=C/C(=O)c2ccc(C(C)(C)C)cc2)c1=S returned IL1B secr inh -107*, DT40 TDP1 no CPT 7.3µM*, MCF10A rereplic 13µM*, SW480 rereplic inconclusive, TDP1 cell CPT 7.3µM* and BCR signal inh inconclusive.
Screening Cn1nc(C(C)(C)C)cc1C(=O)N1CCCCC1c1cc(C(=O)Nc2ccccc2Cl)no1 (centres undefined) returned IL1B secr inh -5, DT40 TDP1 no CPT 21µM* and TDP1 cell CPT 21µM*.
CCc1nc2c(OCC(=O)C(C)(C)C)cccn2c1N(C=O)Cc1ccccc1 was read as IL1B secr inh 26, DT40 TDP1 no CPT -6% and TDP1 cell CPT -2%.
COc1ccc(NS(=O)(=O)c2cccc(NC(=O)c3ccc(S(=O)(=O)N4CCCCCC4)cc3)c2)cc1 was read as IL1B secr inh -3, DT40 TDP1 no CPT 2.6µM*, MCF10A rereplic inconclusive, SW480 rereplic -3%, TDP1 cell CPT 3.7µM* and BCR signal inh 1%.
COc1ccc2[nH]c(=O)c(CN(C(C)=O)c3cc(C)ccc3C)cc2c1 was read as IL1B secr inh 11, DT40 TDP1 no CPT -22% and TDP1 cell CPT -7%.
`Cn1c2ccccc2c2ccc3c(c21)C(=O)C=CC3=O` gave IL1B secr inh inconclusive, DT40 TDP1 no CPT 0.52µM*, MCF10A rereplic 6.5µM*, SW480 rereplic 1% and TDP1 cell CPT 0.41µM*.
`COc1cc(NC(=O)CCC(=O)Nc2ccc3nc(N4CCOCC4)cc(C)c3c2)cc(OC)c1OC` gave IL1B secr inh -10, DT40 TDP1 no CPT inconclusive, MCF10A rereplic -11%, SW480 rereplic -3%, TDP1 cell CPT 0% and BCR signal inh 0%.
`O=C1/C(=C/c2ccccc2)CN(C(=O)CCN2CCOCC2)C/C1=C\c1ccccc1` gave IL1B secr inh -101*, DT40 TDP1 no CPT 1.8µM*, MCF10A rereplic 2.3µM*, SW480 rereplic inconclusive and TDP1 cell CPT 1.6µM*.
For CSc1ncc(Cl)c(C(=O)Nc2ccc(S(=O)(=O)Nc3nccc(C)n3)cc2)n1 the results were IL1B secr inh -20, DT40 TDP1 no CPT 10µM*, MCF10A rereplic 10%, SW480 rereplic -7%, TDP1 cell CPT inconclusive and BCR signal inh inconclusive.
Screening Cn1cc(CN2CCC(CO)(CCCc3ccccc3)CC2)c(-c2ccccc2)n1 returned IL1B secr inh -15, DT40 TDP1 no CPT inconclusive, MCF10A rereplic inconclusive, SW480 rereplic 8%, TDP1 cell CPT 16µM* and BCR signal inh inconclusive.
`COc1ccccc1N1CCN(c2cc(C)nc3c(-c4ccc(Cl)cc4)c(C)nn23)CC1` gave DT40 TDP1 no CPT -4%, TDP1 cell CPT 20% and BCR signal inh -2%.
Screening OC(c1cc(F)cc(Cl)c1)c1ncc(-c2ccccc2C(F)(F)F)[nH]1 (centres undefined) returned IL1B secr inh 21, DT40 TDP1 no CPT inconclusive and TDP1 cell CPT inconclusive.
CC1CN(C(=O)COc2ccc3c(-c4ccccc4)cc(=O)oc3c2)CC(C)O1 (centres undefined) was read as IL1B secr inh 16, DT40 TDP1 no CPT -41%, MCF10A rereplic 9%, SW480 rereplic -6%, TDP1 cell CPT -26% and BCR signal inh 8%.
CC(C)c1ccc(NC(=O)C2(C)Cc3c(-c4cccc(C(F)(F)F)c4)ccnc3O2)cc1 (centres undefined) was read as IL1B secr inh -19, DT40 TDP1 no CPT inconclusive and TDP1 cell CPT 16µM*.
`CCOC(=O)c1[nH]c(=S)n(-c2ccccc2)c1C(=O)OCC` gave IL1B secr inh 6, DT40 TDP1 no CPT 2% and TDP1 cell CPT 12%.
CC1CCN(C(=O)c2cccc(S(=O)(=O)N3CCN(c4ccccc4)CC3)c2)CC1 was read as IL1B secr inh -1, DT40 TDP1 no CPT inconclusive, MCF10A rereplic 5%, SW480 rereplic -13%, TDP1 cell CPT inconclusive and BCR signal inh -2%.
COc1ccc(C2C=C(c3ccc(Br)cc3)Nc3nnnn32)c(OC)c1 (centres undefined) was read as DT40 TDP1 no CPT 23µM*, TDP1 cell CPT -98% and BCR signal inh 15%.
Cc1cc(Cl)ccc1NC(=O)C1CCCN(c2nnc(C)c3c(C)n(-c4ccccc4)nc23)C1 (centres undefined) was read as DT40 TDP1 no CPT -14% and TDP1 cell CPT 6%.
